According to PubChem BioAssay (EPA / NIEHS):
Where “and” joins values, the source holds several entries; their conditions need not be identical. Equal values may be shown once. Results filed as inconclusive are left out. Where a structure was tested more than once in an assay, its records may differ in their call. Calls of active or inactive are those of the source. How the source made its calls, unless noted: active means hit-call score of the fitted dose curve at least 0.9, where 1 is the maximum; inconclusive means response in the unintended direction; inactive means score below 0.9.

Biological target: zebrafish Thyroid Hormone Receptor alpha (TRa), thraa (gene 30670) (UniProt Q98867)
Test: ATG_zfTRa_XSP2: Attagene TRANS-FACTORIAL Multi-Species (XSP1) HepG2 Assay for zebrafish Thyroid Hormone Receptor alpha (TRa) (AID 2283832);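 further: actives raise zebrafish TRa-Gal4 reporter transcript above DMSO baseline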
Summary of the method: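 Chimeric zebrafish TRa-Gal4 activity read in transfected human HepG2 as GAL4-UAS reporter transcripts, 24 h post-dose, via RT-PCR with labeled primer extension and capillary electrophoresis. Medium also carries 3 nM 6-alpha-fluorotestosterone and 1.5 nM norgestrel; DMSO baseline.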

zebrafish Thyroid Hormone Receptor alpha (TRa), thraa (gene 30670), sequence (Q98867 whole entry, looked up, the tested form may be a part): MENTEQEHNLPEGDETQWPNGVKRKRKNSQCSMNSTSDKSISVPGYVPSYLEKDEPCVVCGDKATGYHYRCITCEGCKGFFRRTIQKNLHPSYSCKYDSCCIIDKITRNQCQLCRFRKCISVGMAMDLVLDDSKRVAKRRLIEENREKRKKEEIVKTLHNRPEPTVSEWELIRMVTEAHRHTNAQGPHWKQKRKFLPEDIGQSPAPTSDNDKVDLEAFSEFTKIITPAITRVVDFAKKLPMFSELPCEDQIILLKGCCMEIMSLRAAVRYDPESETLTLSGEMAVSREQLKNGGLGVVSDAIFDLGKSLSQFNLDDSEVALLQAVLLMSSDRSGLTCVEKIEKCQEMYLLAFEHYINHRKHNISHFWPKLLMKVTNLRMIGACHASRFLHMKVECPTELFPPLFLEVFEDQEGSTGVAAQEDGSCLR

| SMILES | outcome |
| --- | --- |
| CCCOCC(=Nc1ccc(Cl)cc1C(F)(F)F)n1ccnc1 | inactive |
| CCc1cccc(C)c1N(C(=O)CCl)C(C)COC (stereo not drawn) | inactive |
| CCC(=O)Nc1ccc(Cl)c(Cl)c1 | inactive |
| CCC(CC)Nc1c([N+](=O)[O-])cc(C)c(C)c1[N+](=O)[O-] | inactive |
| CCOP(=O)(NC(C)C)Oc1ccc(SC)c(C)c1 (stereo not drawn) | inactive |
| Nc1c(Cl)cc([N+](=O)[O-])cc1Cl | inactive |
| C#CC(C)(C)NC(=O)c1cc(Cl)cc(Cl)c1 | inactive |
| COc1ccc(C(=CC(=O)N2CCOCC2)c2ccc(Cl)cc2)cc1OC | inactive |
| C#CCC1=C(C)C(OC(=O)C2C(C=C(C)C)C2(C)C)CC1=O (stereo not drawn) | inactive |

Tested on: zebrafish Peroxisome Proliferator-activated Receptor gamma (PPARg), gene 557037
Test: ATG_zfPPARg_XSP2: Attagene TRANS-FACTORIAL Multi-Species (XSP2) HepG2 Assay for zebrafish Peroxisome Proliferator-activated Receptor gamma (PPARg) (AID 2283833);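 further: actives increase reporter signal over DMSO so AC50 reflects activation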
Summary of the method: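 Multi-species TRANS format in HepG2, 24 h dosing; medium also contained 3 nM 6-alpha-fluorotestosterone and 1.5 nM norgestrel to stimulate androgen receptor. Zebrafish PPARg-GAL4 induced reporter mRNA was measured by RT-PCR/capillary electrophoresis.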

| SMILES | outcome | AC50 |
| --- | --- | --- |
| CCCOCC(=Nc1ccc(Cl)cc1C(F)(F)F)n1ccnc1 | inactive |  |
| CCc1cccc(C)c1N(C(=O)CCl)C(C)COC (stereo not drawn) | inactive |  |
| CCC(=O)Nc1ccc(Cl)c(Cl)c1 | inactive |  |
| CCC(CC)Nc1c([N+](=O)[O-])cc(C)c(C)c1[N+](=O)[O-] | inactive |  |
| CCOP(=O)(NC(C)C)Oc1ccc(SC)c(C)c1 (stereo not drawn) | inactive | 100 µM (active) |
| Nc1c(Cl)cc([N+](=O)[O-])cc1Cl | inactive |  |
| CCOP(=S)(OCC)Oc1ccc2c(C)c(Cl)c(=O)oc2c1 | inactive |  |
| C#CC(C)(C)NC(=O)c1cc(Cl)cc(Cl)c1 | inactive |  |
| COc1ccc(C(=CC(=O)N2CCOCC2)c2ccc(Cl)cc2)cc1OC | inactive |  |
| C#CCC1=C(C)C(OC(=O)C2C(C=C(C)C)C2(C)C)CC1=O (stereo not drawn) | inactive |  |

Tested on: turtle Thyroid Hormone Receptor, alpha (TRa), gene 101949057
Test: ATG_trTRa_XSP2: Attagene TRANS-FACTORIAL Multi-Species (XSP1) HepG2 Assay for turtle Thyroid Hormone Receptor, alpha (TRa) (AID 2283834);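 further: hits raise reporter mRNA over the DMSO baseline so AC50 marks activators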
Summary of the method: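 Transfection of HepG2 with multiple reporter transcription units, then chemical dosing for 24 h. Total RNA was reverse-transcribed, reporter sequences PCR-amplified and FAM-labelled, then sized by capillary electrophoresis. DMSO served as baseline.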

| SMILES | outcome | AC50 |
| --- | --- | --- |
| CCC(=O)Nc1ccc(Cl)c(Cl)c1 | inactive |  |
| CCC(CC)Nc1c([N+](=O)[O-])cc(C)c(C)c1[N+](=O)[O-] | inactive |  |
| CCOP(=O)(NC(C)C)Oc1ccc(SC)c(C)c1 (stereo not drawn) | inactive |  |
| Nc1c(Cl)cc([N+](=O)[O-])cc1Cl |  | 23.6 µM (active) and 29.8 µM (active) |
| CCOP(=S)(OCC)Oc1ccc2c(C)c(Cl)c(=O)oc2c1 |  | 64.7 µM (active) |
| C#CC(C)(C)NC(=O)c1cc(Cl)cc(Cl)c1 | inactive |  |
| C#CCC1=C(C)C(OC(=O)C2C(C=C(C)C)C2(C)C)CC1=O (stereo not drawn) | inactive |  |

Tested on: not listed separately
Test: ATG_M_61_XSP2: Attagene TRANS-FACTORIAL Multi-Species (XSP2) HepG2 Assay for M61 Transcription Factor (Internal Marker) (AID 2283835; active means hit-call score of the fitted dose curve at least 0.9, where 1 is the maximum; inactive means score below 0.9;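 further: reporter mRNA of an internal background marker read by RT-PCR and capillary electrophoresis; active means a rise in signal above the DMSO baseline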)
Summary of the method: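 Transient MRTU transfection of human HepG2; 24 h chemical dosing with 3 nM 6-alpha-fluorotestosterone + 1.5 nM norgestrel added for AR stimulation. RNA isolated, RT, PCR, FAM-labelled, HpaI cut, CE read. Positive direction vs DMSO.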

| SMILES | outcome |
| --- | --- |
| CCCOCC(=Nc1ccc(Cl)cc1C(F)(F)F)n1ccnc1 | inactive |
| CCc1cccc(C)c1N(C(=O)CCl)C(C)COC (stereo not drawn) | inactive |
| CCC(=O)Nc1ccc(Cl)c(Cl)c1 | inactive |
| CCC(CC)Nc1c([N+](=O)[O-])cc(C)c(C)c1[N+](=O)[O-] | inactive |
| CCOP(=O)(NC(C)C)Oc1ccc(SC)c(C)c1 (stereo not drawn) | inactive |
| CCOP(=S)(OCC)Oc1ccc2c(C)c(Cl)c(=O)oc2c1 | inactive |
| C#CC(C)(C)NC(=O)c1cc(Cl)cc(Cl)c1 | inactive |
| COc1ccc(C(=CC(=O)N2CCOCC2)c2ccc(Cl)cc2)cc1OC | inactive |
| C#CCC1=C(C)C(OC(=O)C2C(C=C(C)C)C2(C)C)CC1=O (stereo not drawn) | inactive |

Biological target: zebrafish Thyroid Hormone Receptor beta (TRb), thrb (gene 30607) (UniProt Q9PVE4)
Test: ATG_zfTRb_XSP2: Attagene TRANS-FACTORIAL Multi-Species (XSP1) HepG2 Assay for zebrafish Thyroid Hormone Receptor beta (TRb) (AID 2283836);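 on AC50: potency for induction of reporter signal above DMSO so agonist direction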
Summary of the method: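 Reporter transcripts measured by RT-PCR, 6-FAM labelling, HpaI digestion and capillary electrophoresis after 24 h chemical exposure. Human HepG2 cells carry an exogenous zebrafish TRb-GAL4 chimera; medium included 3 nM 6-alpha-fluorotestosterone plus 1.5 nM norgestrel.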

zebrafish Thyroid Hormone Receptor beta (TRb), thrb (gene 30607), sequence (Q9PVE4 whole entry, looked up): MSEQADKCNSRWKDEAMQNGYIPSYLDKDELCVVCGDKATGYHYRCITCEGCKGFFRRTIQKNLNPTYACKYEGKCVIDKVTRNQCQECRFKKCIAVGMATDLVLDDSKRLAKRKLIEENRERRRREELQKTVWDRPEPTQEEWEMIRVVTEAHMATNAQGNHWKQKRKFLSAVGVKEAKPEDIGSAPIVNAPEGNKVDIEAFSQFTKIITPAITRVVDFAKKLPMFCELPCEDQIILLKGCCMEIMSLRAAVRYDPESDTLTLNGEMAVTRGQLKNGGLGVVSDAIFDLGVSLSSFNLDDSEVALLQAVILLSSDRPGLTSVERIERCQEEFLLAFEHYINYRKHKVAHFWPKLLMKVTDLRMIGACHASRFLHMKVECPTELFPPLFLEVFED

| SMILES | outcome | AC50 |
| --- | --- | --- |
| CCCOCC(=Nc1ccc(Cl)cc1C(F)(F)F)n1ccnc1 | inactive |  |
| CCc1cccc(C)c1N(C(=O)CCl)C(C)COC (stereo not drawn) | inactive |  |
| CCC(=O)Nc1ccc(Cl)c(Cl)c1 | inactive |  |
| CCC(CC)Nc1c([N+](=O)[O-])cc(C)c(C)c1[N+](=O)[O-] | inactive |  |
| CCOP(=O)(NC(C)C)Oc1ccc(SC)c(C)c1 (stereo not drawn) | inactive |  |
| Nc1c(Cl)cc([N+](=O)[O-])cc1Cl | inactive | 48.3 µM (active) |
| CCOP(=S)(OCC)Oc1ccc2c(C)c(Cl)c(=O)oc2c1 | inactive |  |
| C#CC(C)(C)NC(=O)c1cc(Cl)cc(Cl)c1 | inactive |  |
| COc1ccc(C(=CC(=O)N2CCOCC2)c2ccc(Cl)cc2)cc1OC | inactive |  |
| C#CCC1=C(C)C(OC(=O)C2C(C=C(C)C)C2(C)C)CC1=O (stereo not drawn) | inactive |  |

Tested on: not listed separately
Test: ATG_XTT_Cytotoxicity_XSP2: Cytotoxicity Assessment in the Attagene TRANS-FACTORIAL Multi-Species (XSP2) HepG2 Assay (AID 2283837)
Summary of the method: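 XTT-based cell number read-out in human HepG2 liver cells carrying transfected reporter units, measured 24 h after chemical dosing. Activity is signal loss versus DMSO baseline.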

| SMILES | outcome |
| --- | --- |
| CCC(=O)Nc1ccc(Cl)c(Cl)c1 | inactive |
| CCOP(=O)(NC(C)C)Oc1ccc(SC)c(C)c1 (stereo not drawn) | inactive |
| Nc1c(Cl)cc([N+](=O)[O-])cc1Cl | inactive |
| COc1ccc(C(=CC(=O)N2CCOCC2)c2ccc(Cl)cc2)cc1OC | inactive |

Biological target: human Thyroid hormone Receptor alpha (TRa), THRA (gene 7067) (UniProt P10827)
Test: ATG_hTRa_XSP2: Attagene TRANS-FACTORIAL Multi-Species (XSP2) HepG2 Assay for human Thyroid hormone Receptor alpha (TRa) (AID 2283838)
Summary of the method: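 Reporter transcripts were read by RT-PCR with fluorescent primer extension, HpaI digestion and capillary electrophoresis. These came from HepG2 cells carrying multiplexed TRa-Gal4 TRANS constructs, harvested 24 hours after dosing. The medium also held 6-alpha-fluorotestosterone (3 nM) and norgestrel (1.5 nM), and increases were fitted against DMSO.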

human Thyroid hormone Receptor alpha (TRa), THRA (gene 7067), sequence (P10827 whole entry, looked up): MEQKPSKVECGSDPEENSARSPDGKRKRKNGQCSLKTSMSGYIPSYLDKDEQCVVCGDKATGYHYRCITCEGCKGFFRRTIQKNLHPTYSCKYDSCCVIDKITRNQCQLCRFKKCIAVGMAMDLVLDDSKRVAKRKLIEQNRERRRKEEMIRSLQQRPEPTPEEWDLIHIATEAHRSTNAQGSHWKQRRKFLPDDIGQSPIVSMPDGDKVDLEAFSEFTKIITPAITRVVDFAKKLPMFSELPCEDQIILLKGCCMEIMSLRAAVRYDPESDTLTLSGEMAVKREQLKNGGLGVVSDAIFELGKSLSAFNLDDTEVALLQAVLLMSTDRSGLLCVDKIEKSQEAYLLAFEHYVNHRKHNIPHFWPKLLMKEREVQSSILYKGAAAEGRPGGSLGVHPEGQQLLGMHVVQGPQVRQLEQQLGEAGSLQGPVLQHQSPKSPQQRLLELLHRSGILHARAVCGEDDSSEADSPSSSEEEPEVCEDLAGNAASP

| SMILES | AC50 | outcome |
| --- | --- | --- |
| CCC(=O)Nc1ccc(Cl)c(Cl)c1 | 165 µM (active) | inactive |
| CCC(CC)Nc1c([N+](=O)[O-])cc(C)c(C)c1[N+](=O)[O-] |  | inactive |
| Nc1c(Cl)cc([N+](=O)[O-])cc1Cl | 43.6 µM (active) and 22.8 µM (active) |  |
| CCOP(=S)(OCC)Oc1ccc2c(C)c(Cl)c(=O)oc2c1 |  | inactive |
| C#CC(C)(C)NC(=O)c1cc(Cl)cc(Cl)c1 |  | inactive |
| COc1ccc(C(=CC(=O)N2CCOCC2)c2ccc(Cl)cc2)cc1OC |  | inactive |
| C#CCC1=C(C)C(OC(=O)C2C(C=C(C)C)C2(C)C)CC1=O (stereo not drawn) |  | inactive |

Biological target: frog Thyroid hormone Receptor alpha (TRa), thra-a (gene 397942) (UniProt P15204)
Test: ATG_frTRa_XSP2: Attagene TRANS-FACTORIAL Multi-Species (XSP2) HepG2 Assay for frog Thyroid hormone Receptor alpha (TRa) (AID 2283839);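 on AC50: AC50 reflects induction of frog TRa-driven reporter mRNA above DMSO baseline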
Summary of the method: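 Transfect HepG2 with multiple reporter units (GAL4-UAS), dose chemical, incubate 24 h. Isolate RNA, reverse-transcribe, PCR-amplify reporter, label with 6-FAM by primer extension, digest with HpaI, run capillary electrophoresis; induction scored against DMSO.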

frog Thyroid hormone Receptor alpha (TRa), thra-a (gene 397942), sequence (P15204 whole entry, looked up): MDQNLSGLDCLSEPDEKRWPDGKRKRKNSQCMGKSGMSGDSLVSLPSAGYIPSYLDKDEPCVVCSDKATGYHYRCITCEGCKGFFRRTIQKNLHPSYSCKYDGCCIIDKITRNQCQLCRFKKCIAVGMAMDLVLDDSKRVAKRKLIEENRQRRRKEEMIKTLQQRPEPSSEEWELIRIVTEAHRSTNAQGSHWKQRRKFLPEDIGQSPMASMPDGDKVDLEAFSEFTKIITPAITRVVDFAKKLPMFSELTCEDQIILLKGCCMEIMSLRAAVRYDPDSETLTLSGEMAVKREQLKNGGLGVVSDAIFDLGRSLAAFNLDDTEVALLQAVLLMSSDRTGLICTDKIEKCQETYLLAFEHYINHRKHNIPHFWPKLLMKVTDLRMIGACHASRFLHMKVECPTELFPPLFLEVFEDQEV

| SMILES | outcome | AC50 |
| --- | --- | --- |
| CCc1cccc(C)c1N(C(=O)CCl)C(C)COC (stereo not drawn) | inactive |  |
| CCC(=O)Nc1ccc(Cl)c(Cl)c1 | inactive |  |
| CCC(CC)Nc1c([N+](=O)[O-])cc(C)c(C)c1[N+](=O)[O-] | inactive |  |
| CCOP(=O)(NC(C)C)Oc1ccc(SC)c(C)c1 (stereo not drawn) | inactive |  |
| Nc1c(Cl)cc([N+](=O)[O-])cc1Cl |  | 27.1 µM (active) |
| CCOP(=S)(OCC)Oc1ccc2c(C)c(Cl)c(=O)oc2c1 | inactive |  |
| C#CC(C)(C)NC(=O)c1cc(Cl)cc(Cl)c1 |  | 26.8 µM (active) |
| COc1ccc(C(=CC(=O)N2CCOCC2)c2ccc(Cl)cc2)cc1OC | inactive |  |
| C#CCC1=C(C)C(OC(=O)C2C(C=C(C)C)C2(C)C)CC1=O (stereo not drawn) | inactive |  |
